Over roughly 5,000 sequences, “log2 normalized fluorescence” has its median near 0.089; the highest 2% begin near 0.81. Shown is part of a subset that was picked to be rich in the highest values.

Chain of MYC (p64);MAX (p21), in MYC:MAX (P01106 16-454, chain 1 of 2): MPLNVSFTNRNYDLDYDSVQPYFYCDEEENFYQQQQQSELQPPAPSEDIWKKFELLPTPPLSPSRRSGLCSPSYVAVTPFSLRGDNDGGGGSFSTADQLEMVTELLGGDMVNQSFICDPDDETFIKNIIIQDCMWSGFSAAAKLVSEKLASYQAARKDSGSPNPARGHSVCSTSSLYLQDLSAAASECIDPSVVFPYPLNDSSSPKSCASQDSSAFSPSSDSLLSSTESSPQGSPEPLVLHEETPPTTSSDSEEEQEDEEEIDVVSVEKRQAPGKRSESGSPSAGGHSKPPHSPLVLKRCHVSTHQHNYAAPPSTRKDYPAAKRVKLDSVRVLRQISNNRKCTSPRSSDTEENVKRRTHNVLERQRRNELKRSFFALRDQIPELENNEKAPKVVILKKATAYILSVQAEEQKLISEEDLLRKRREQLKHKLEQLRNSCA
Chain of MYC (p64);MAX (p21), in MYC:MAX (P61244 other isoform, or with tags, fused parts or gaps |, chain 2 of 2): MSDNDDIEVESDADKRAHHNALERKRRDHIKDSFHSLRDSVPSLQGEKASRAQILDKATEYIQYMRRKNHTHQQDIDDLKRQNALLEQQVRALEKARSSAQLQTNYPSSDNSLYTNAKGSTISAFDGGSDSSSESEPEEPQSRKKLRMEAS

The test deals with MYC (p64);MAX (p21), in MYC:MAX (human;human, UniProt P01106-1;P61244-2 1-439;1-151, |). Kind of test: protein-binding microarray (anti-MAX antibody); PBM: 15 mM Tris-HCl pH 7.5, 100 mM KCl, 0.075% NP40, 7.5 mM beta-mercaptoethanol, 375 ng/ul BSA, 8 ng/ul poly(dA-dT):(dA-dT), 550 ng complex, 60 min, room tempe; high values mean tight binding. The note with it: protein: recombinant;recombinant; tags: 6xHis;6xHis; copies: 1;1; label: 3' end of printed strand (linker) attached to glass slide; dsDNA, one strand shown. Summed up:
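Recombinant His-tagged human MYC:MAX or MAX:MAX dimers (550 ng, expressed in E. coli) were incubated for 60 min at room temperature in Tris-KCl buffer, pH 7.5, with NP40, BSA and poly(dA-dT) competitor. The custom Agilent glass array held ~5000 unique 12-nt sequences, each spotted in triplicate and made double-stranded by primer extension. Bound protein was detected with anti-MAX and secondary antibodies and scanned at 543 nm. Binding is reported as log2 normalized fluorescence.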
For “CCGGCTGACACGTCATGTTAATAGCTAAGATTACTATATCGACG”, the binding signal was 0.5 log2 normalized fluorescence.

Take “CCGGCTGACGAGATGTATTAATAGCTAAGATTACTATATCGACG”: the binding signal was 0.0764 log2 normalized fluorescence.

As for “CCGGCTGACACGTGCGATTAATAGCTAAGATTACTATATCGACG”, the binding signal is 0.786 log2 normalized fluorescence.

Take “CCGGCCCGCACGTGGTATTAATAGCTAAGATTACTATATCGACG”: the binding signal was 0.749 log2 normalized fluorescence.

For “CCGGCTGACACGTGAAGTTAATAGCTAAGATTACTATATCGACG”, the binding signal was 0.527 log2 normalized fluorescence.

Consider “CCGGCGACCACGTGGTATTAATAGCTAAGATTACTATATCGACG”, for which the binding signal was 0.741 log2 normalized fluorescence.

As for “CCGGCTGATGATGCGTATTAATAGCTAAGATTACTATATCGACG”, the binding signal is 0.112 log2 normalized fluorescence.

“CCGGCTGAGTGTTAGTATTAATAGCTAAGATTACTATATCGACG”: the binding signal was 0.177 log2 normalized fluorescence.

Take “CCGGCTGACACGTGCTCTTAATAGCTAAGATTACTATATCGACG”: the binding signal was 0.813 log2 normalized fluorescence.

“CCGGCAGGCACGTGGTATTAATAGCTAAGATTACTATATCGACG”: the binding signal is 0.815 log2 normalized fluorescence.

With “CCGGCTGATACTTGGTTTTAATAGCTAAGATTACTATATCGACG”, the binding signal was 0.0375 log2 normalized fluorescence.

Turning to “CCGGCTGAACCAACGTATTAATAGCTAAGATTACTATATCGACG”, the binding signal was 0.302 log2 normalized fluorescence.

Take “CCGGCTGACTCTTGGTATTAATAGCTAAGATTACTATATCGACG”: the binding signal was 0.16 log2 normalized fluorescence.

For the sequence “CCGGCGTGCACGTGGTATTAATAGCTAAGATTACTATATCGACG”, the binding signal is 0.856 log2 normalized fluorescence.

As for “CCGGCTGACTACATGTATTAATAGCTAAGATTACTATATCGACG”, the binding signal is 0.419 log2 normalized fluorescence.

“CCGGCAAACACGATGTTTTAATAGCTAAGATTACTATATCGACG”: the binding signal is 0.827 log2 normalized fluorescence.

With “CCGGCTGACGTTTGGTATTAATAGCTAAGATTACTATATCGACG”, the binding signal was 0.243 log2 normalized fluorescence.

“CCGGCCATCACGTGGTATTAATAGCTAAGATTACTATATCGACG”: the binding signal is 0.764 log2 normalized fluorescence.

With “CCGGCTGACACGCGGTATTAATAGCTAAGATTACTATATCGACG”, the binding signal is 0.487 log2 normalized fluorescence.

As for “CCGGCTGAGTATACGTATTAATAGCTAAGATTACTATATCGACG”, the binding signal was 0.0171 log2 normalized fluorescence.

“CCGGCTGACACGTGTCGTTAATAGCTAAGATTACTATATCGACG”: the binding signal was 0.947 log2 normalized fluorescence.

As for “CCGGCTATCACGTGGTATTAATAGCTAAGATTACTATATCGACG”, the binding signal is 0.71 log2 normalized fluorescence.

Regarding “CCGGCAGACATGGGGTATTAATAGCTAAGATTACTATATCGACG”, the binding signal was 0.458 log2 normalized fluorescence.

Regarding “CCGGCCGACAGCCGGTTTTAATAGCTAAGATTACTATATCGACG”, the binding signal was -0.0407 log2 normalized fluorescence.

With “CCGGCTTTCACGTGGTATTAATAGCTAAGATTACTATATCGACG”, the binding signal was 0.847 log2 normalized fluorescence.

On to “CCGGCTGACACGTGGTGTTAATAGCTAAGATTACTATATCGACG”, for which the binding signal is 0.534 log2 normalized fluorescence.

Turning to “CCGGCTGACACGTGGTCTTAATAGCTAAGATTACTATATCGACG”, the binding signal is 1.02 log2 normalized fluorescence.

As to “CCGGCTGACACGTGCACTTAATAGCTAAGATTACTATATCGACG”, the binding signal is 0.88 log2 normalized fluorescence.

On to “CCGGCTGACACGAGATATTAATAGCTAAGATTACTATATCGACG”, for which the binding signal is 0.491 log2 normalized fluorescence.

As to “CCGGCTGACACGTGATGTTAATAGCTAAGATTACTATATCGACG”, the binding signal was 0.851 log2 normalized fluorescence.

On to “CCGGCTGATGGGTTGTATTAATAGCTAAGATTACTATATCGACG”, for which the binding signal is 0.152 log2 normalized fluorescence.

Consider “CCGGCACCCACGTGGTATTAATAGCTAAGATTACTATATCGACG”, for which the binding signal is 0.845 log2 normalized fluorescence.

Regarding “CCGGCTGAACAAGTGTATTAATAGCTAAGATTACTATATCGACG”, the binding signal was 0.224 log2 normalized fluorescence.

For “CCGGCTATAACGTGGTATTAATAGCTAAGATTACTATATCGACG”, the binding signal is 0.627 log2 normalized fluorescence.

Take “CCGGCTCACACGTGTTATTAATAGCTAAGATTACTATATCGACG”: the binding signal was 0.827 log2 normalized fluorescence.

In the case of “CCGGCTGACACGCATTATTAATAGCTAAGATTACTATATCGACG”, the binding signal was 0.524 log2 normalized fluorescence.

Consider “CCGGCTGATCATTTGTATTAATAGCTAAGATTACTATATCGACG”, for which the binding signal was 0.247 log2 normalized fluorescence.

Take “CCGGCTGAACCGATGTATTAATAGCTAAGATTACTATATCGACG”: the binding signal is 0.0618 log2 normalized fluorescence.

In the case of “CCGGCTTTCACATGGTATTAATAGCTAAGATTACTATATCGACG”, the binding signal is 0.504 log2 normalized fluorescence.

Regarding “CCGGCCGACACGTGCTTTTAATAGCTAAGATTACTATATCGACG”, the binding signal was 0.852 log2 normalized fluorescence.

Turning to “CCGGCTGACACGTGAGATTAATAGCTAAGATTACTATATCGACG”, the binding signal was 0.826 log2 normalized fluorescence.

Regarding “CCGGCTGACAGCAAGTATTAATAGCTAAGATTACTATATCGACG”, the binding signal is 0.286 log2 normalized fluorescence.

With “CCGGCAGATACGTGGTGTTAATAGCTAAGATTACTATATCGACG”, the binding signal was 0.257 log2 normalized fluorescence.

Consider “CCGGCTGAAGATGTGTATTAATAGCTAAGATTACTATATCGACG”, for which the binding signal is 0.0913 log2 normalized fluorescence.

With “CCGGCTGACGACAAGTATTAATAGCTAAGATTACTATATCGACG”, the binding signal is 0.0769 log2 normalized fluorescence.

As for “CCGGCCCCCACGTGGTATTAATAGCTAAGATTACTATATCGACG”, the binding signal is 0.854 log2 normalized fluorescence.

Turning to “CCGGCTGAACGCTAGTATTAATAGCTAAGATTACTATATCGACG”, the binding signal was 0.178 log2 normalized fluorescence.

For “CCGGCACACACGTGGTATTAATAGCTAAGATTACTATATCGACG”, the binding signal is 0.804 log2 normalized fluorescence.

For “CCGGCTGACACATGGTTTTAATAGCTAAGATTACTATATCGACG”, the binding signal was 0.817 log2 normalized fluorescence.

Regarding “CCGGCTGAAGACCTGTATTAATAGCTAAGATTACTATATCGACG”, the binding signal is 0.0334 log2 normalized fluorescence.

Take “CCGGCTTAAACGTGTTATTAATAGCTAAGATTACTATATCGACG”: the binding signal was 0.426 log2 normalized fluorescence.

Regarding “CCGGCTGCCATGTGGTTTTAATAGCTAAGATTACTATATCGACG”, the binding signal is 0.633 log2 normalized fluorescence.

Consider “CCGGCTGAGACGTGGTCTTAATAGCTAAGATTACTATATCGACG”, for which the binding signal is 0.229 log2 normalized fluorescence.

Consider “CCGGCTAACACAAGGTATTAATAGCTAAGATTACTATATCGACG”, for which the binding signal was 0.534 log2 normalized fluorescence.

With “CCGGCTGACCACCCGTATTAATAGCTAAGATTACTATATCGACG”, the binding signal was 0.348 log2 normalized fluorescence.

“CCGGCTGACACGTGGACTTAATAGCTAAGATTACTATATCGACG”: the binding signal is 0.734 log2 normalized fluorescence.

“CCGGCTGACCTATGGTATTAATAGCTAAGATTACTATATCGACG”: the binding signal was 0.108 log2 normalized fluorescence.

Consider “CCGGCTAACACGTGGAATTAATAGCTAAGATTACTATATCGACG”, for which the binding signal is 0.812 log2 normalized fluorescence.

With “CCGGCTGAGGCTATGTATTAATAGCTAAGATTACTATATCGACG”, the binding signal is -0.0462 log2 normalized fluorescence.

In the case of “CCGGCTGACGTCAGGTATTAATAGCTAAGATTACTATATCGACG”, the binding signal was 0.293 log2 normalized fluorescence.

Regarding “CCGGCCGCCACGTGGTCTTAATAGCTAAGATTACTATATCGACG”, the binding signal is 0.884 log2 normalized fluorescence.

For “CCGGCCGACACCTGTTATTAATAGCTAAGATTACTATATCGACG”, the binding signal is 0.432 log2 normalized fluorescence.

On to “CCGGCTGACAAGTGGGATTAATAGCTAAGATTACTATATCGACG”, for which the binding signal was 0.302 log2 normalized fluorescence.

For the sequence “CCGGCTGACGCACTGTATTAATAGCTAAGATTACTATATCGACG”, the binding signal is 0.457 log2 normalized fluorescence.

As for “CCGGCAGAAACGCGGTATTAATAGCTAAGATTACTATATCGACG”, the binding signal is 0.575 log2 normalized fluorescence.

For the sequence “CCGGCTGACACGTGCCATTAATAGCTAAGATTACTATATCGACG”, the binding signal was 1 log2 normalized fluorescence.

Regarding “CCGGCCGACACGTGCTATTAATAGCTAAGATTACTATATCGACG”, the binding signal is 0.722 log2 normalized fluorescence.

Take “CCGGCTGACCAAAGGTATTAATAGCTAAGATTACTATATCGACG”: the binding signal was 0.0357 log2 normalized fluorescence.

Values taken from paper PMC5515408, “Sequence-specific DNA binding by MYC/MAX to low-affinity non-E-box motifs”.
